This is an account of results in PubChem BioAssay (NCATS).

Molecules are shown by their SMILES. Results filed as inconclusive are left out. Calls of active or inactive are those of the source. Unless noted, calls follow the shape of the dose curve; as a rule, active = well fitted curve in the direction sought with a large enough effect; inconclusive = small, poorly fitted or top-dose-only effect, or another doubt; inactive = no such curve, though single readings can be large; an effect the other way counts as inactive or inconclusive.

In assay [1] the target is Lysosomal acid glucosylceramidase (Homo sapiens) (UniProt P04062). In words: Glucocerebrosidase-p2 (AID 348; in the data active = potency below about 10 µM; also: potency is read from the fitted curve at half-maximal effect). Conditions: purified GBA, blue fluorogenic substrate, 40 min. Summed up: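 Normal human glucocerebrosidase (0.2 nM) with blue fluorogenic substrate (80 uM final) in citrate/phosphate pH 5.9 with 10mM sodium taurocholate, 0.01% tween-20; 40 min RT, NaOH/glycine stop; fluorescence Ex 365/Em 440; AC50 from a titration from 0.6 nM upwards.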
Sequence of Lysosomal acid glucosylceramidase (Homo sapiens) (P04062 whole entry, looked up): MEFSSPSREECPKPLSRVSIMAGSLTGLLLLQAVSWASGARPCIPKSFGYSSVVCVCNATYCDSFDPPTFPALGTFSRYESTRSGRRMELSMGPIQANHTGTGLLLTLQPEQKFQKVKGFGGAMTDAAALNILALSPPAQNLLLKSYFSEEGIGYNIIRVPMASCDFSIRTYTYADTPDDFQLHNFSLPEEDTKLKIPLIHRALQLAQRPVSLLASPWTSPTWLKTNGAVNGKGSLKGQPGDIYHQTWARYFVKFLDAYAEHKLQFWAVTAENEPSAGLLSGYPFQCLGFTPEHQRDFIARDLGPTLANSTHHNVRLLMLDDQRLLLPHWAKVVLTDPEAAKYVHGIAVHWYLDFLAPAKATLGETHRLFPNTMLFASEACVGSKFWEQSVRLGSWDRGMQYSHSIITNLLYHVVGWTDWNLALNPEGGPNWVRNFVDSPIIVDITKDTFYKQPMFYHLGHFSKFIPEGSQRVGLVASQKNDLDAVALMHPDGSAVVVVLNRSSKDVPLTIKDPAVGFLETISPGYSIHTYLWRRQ

The nature of assay [2]: AP1 Signaling Pathway (AID 357; active = well fitted curve in either direction with a large enough effect, not every such curve was filed as active; also: % is scaled to controls: 0 for no effect and ±100 for the full control effect). Summed up: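 ME-180 cells with beta-lactamase reporter under AP-1 response element, stimulated with EC50 EGF; compounds tested in titration series, 5 h at 37 °C. CCF4 substrate added 2.5 h at room temperature; 460/530 nm emission ratio gave %activity and AC50.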
The target in assay [3] is Cytochrome P450 1A2 (Homo sapiens) (UniProt P05177). In words: p450-cyp1a2 (AID 410; calls by dose curve; also: potency is read from the fitted curve at half-maximal effect;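 as to activity change, negative = inhibition: -100% = full effect of reference inhibitor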). Put shortly:
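Luminescent demethylation readout: Luciferin-ME (100uM, equal to Km) turned over by 20nM CYP1A2 for 60 min at room temperature after NADPH regeneration addition, following 10 min compound preincubation. Normalization used 57 uM furafylline as full inhibition.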

Assay [4] can be described thus: Stat Signaling Pathway (AID 446; active = well fitted curve in either direction with a large enough effect, not every such curve was filed as active;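 also: ME-180 cervical cancer cells given 40 pM IL-6 alongside compound; SIE-controlled beta-lactamase reporter measured as 460/530 nm FRET emission ratio; % is scaled to controls: 0 for no effect and ±100 for the full control effect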). Put shortly: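 FRET read-out (405 nm excitation, 460/530 nm emission) of a beta-lactamase reporter under a STAT-inducible element in ME-180 cervical carcinoma cells. Cells with compound receive 40 pM IL-6 for 5 h. Values are normalised to AC90 stimulation and AC90 JAK-inhibitor controls.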
Assay [5] deals with Glucocorticoid receptor (Homo sapiens) (UniProt P04150). Briefly: GR-EFC Redistribution (AID 451; calls by dose curve; also: potency is read from the fitted curve at half-maximal effect). The following applies: CHO-K1 GR-EFC translocation, beta-gal luminescence, 2 h. Summed up: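 CHO-K1 cells expressing nuclear EA and GR-ED fragments of b-gal; compounds titrated up to 46 uM final, 2 h at 37 C. GR nuclear translocation read as complemented b-gal luminescence after 1 h RT detection.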
Sequence of Glucocorticoid receptor (Homo sapiens) (P04150 whole entry, looked up, the tested form may be a part): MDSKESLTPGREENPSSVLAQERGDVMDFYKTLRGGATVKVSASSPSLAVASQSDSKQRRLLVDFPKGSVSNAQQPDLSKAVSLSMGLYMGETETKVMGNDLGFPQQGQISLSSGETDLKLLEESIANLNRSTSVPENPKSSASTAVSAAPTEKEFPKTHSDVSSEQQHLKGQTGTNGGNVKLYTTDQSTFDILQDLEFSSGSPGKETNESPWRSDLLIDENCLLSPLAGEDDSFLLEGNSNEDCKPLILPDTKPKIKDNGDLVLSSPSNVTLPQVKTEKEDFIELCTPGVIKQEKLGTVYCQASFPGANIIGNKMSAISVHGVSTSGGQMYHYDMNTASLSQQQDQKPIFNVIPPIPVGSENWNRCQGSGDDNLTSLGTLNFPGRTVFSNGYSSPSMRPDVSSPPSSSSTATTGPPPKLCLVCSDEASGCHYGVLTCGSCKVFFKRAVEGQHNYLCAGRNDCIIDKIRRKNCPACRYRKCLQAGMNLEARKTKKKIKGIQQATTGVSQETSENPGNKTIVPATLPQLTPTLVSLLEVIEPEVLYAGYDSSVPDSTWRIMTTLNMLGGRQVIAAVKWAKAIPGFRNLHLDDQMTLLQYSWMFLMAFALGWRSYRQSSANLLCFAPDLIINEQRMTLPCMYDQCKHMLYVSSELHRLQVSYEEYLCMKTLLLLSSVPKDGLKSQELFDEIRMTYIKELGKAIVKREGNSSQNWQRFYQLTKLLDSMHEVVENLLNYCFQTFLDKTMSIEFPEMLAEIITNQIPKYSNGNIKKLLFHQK

The target of assay [6] is Mitogen-activated protein kinase 10 (Mus musculus) (UniProt Q61831). In words: JNK3 AlphaScreen Assay (AID 530; active = well fitted curve in either direction with a large enough effect, not every such curve was filed as active;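 also: kinase came from lysate of stimulated human HepG2 cells; signal reports phosphorylation of biotinylated GST-cJun 1-79 at Ser73 with 10 µM ATP; % is scaled to controls: 0 for no effect and ±100 for the full control effect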). Put shortly:
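Activity was read by AlphaScreen after JNK3-containing HepG2 lysate (cytokine pre-activated) phosphorylated biotinylated GST-cJun with 10 uM ATP at room temperature. Phospho-Ser73 cJun antibody with Protein-A acceptor beads provided detection.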
(In Alpha technology, singlet oxygen from a donor bead excites a nearby acceptor bead.)

For assay [7], the target named is 3',5'-cyclic-AMP phosphodiesterase 4B (Homo sapiens) (UniProt Q07343). Briefly: qHTS Assay for Inhibitors of PDE-IV (AID 607; active = well fitted activation curve with a large enough effect in the main read-out, with a control signal flat, not every such curve was filed as active; also: % of control where 0% means no effect). Summed up:
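Cell-based read-out of cAMP via a modified cyclic nucleotide-gated channel and membrane potential dye (535/590 nm) in HEK293 cells expressing PDE4 endogenously. Compounds tested up to 22.9 uM final; 100 uM RO 20-1724 reference.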
(In general: Quantitative high-throughput screening tests each substance at several concentrations.)

The target in assay [8] is Cytochrome P450 3A4 (Homo sapiens) (UniProt P08684). Briefly: qHTS Assay for Activators of Cytochrome P450 3A4 (AID 885). Also: nearly all actives have a fitted effect of over 65% in size. Summed up:
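Luminescent readout of luciferin formed from 25 uM Luciferin-PPXE (KM level) by 20 nM CYP3A4 in 200 mM KPO4, with 60 min NADPH-driven reaction at room temperature after 10 min compound exposure. Ketoconazole (57 uM) defined 100% inhibition.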

A short description of assay [9]: qHTS Assay for Lipid Storage Modulators (AID 1519; calls by dose curve). The following applies: Drosophila S3 cells, BODIPY lipid droplet/cell ratio, laser cytometry, cells loaded with oleic acid; for activity change, negative = inhibition: at 57.5 µM (top of the series). Put shortly: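 Cells seeded at 5,000 per well were treated with compounds over a concentration series and loaded with oleic acid (400 uM, as added). Lipid droplet fluorescence (488 nm excitation, 500-530 nm channel) was read by laser-scanning cytometry and normalized to 20 uM Triacsin C.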

Assay [10] is described as follows: Confirmatory qHTS for small molecule stabilizers of the endoplasmic reticulum resident proteome: Secreted ER Calcium Modulated Protein (SERCaMP) assay (AID 1508628). Also: nearly all actives have a fitted effect of over 40% in size. Also: potency is read from the fitted curve at half-maximal effect. Summed up:
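Reporter secretion upon ER calcium depletion (100 nM thapsigargin, 4 h, 37C) is measured as medium luminescence with coelenterazine, after 16 h compound pretreatment of SH-SY5Y-GLuc-SERCaMP cells; primary at three concentrations up to 38.3 uM, follow-up at 11 (up to 76.6 uM).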

The target in assay [11] is Calcium and integrin-binding protein 1 (Homo sapiens) (UniProt Q99828). Briefly: Primary qHTS for Identification of Calcium Integrin Binding Protein 1 (CIB1) Competitor (AID 1508620). Also: top concentration of the series differs between compounds; % is scaled to controls: 0 for no effect and ±100 for the full control effect. Summed up: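 Fluorescence polarization competition: GST-tagged CIB1 (1 uM final) preincubated with compound 15 min at room temperature, then FITC-labelled alphaIIb peptide (100 nM final) added. After 15 min at room temperature, polarization read at Ex 480/Em 540.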
Sequence of Calcium and integrin-binding protein 1 (Homo sapiens) (Q99828 whole entry, looked up): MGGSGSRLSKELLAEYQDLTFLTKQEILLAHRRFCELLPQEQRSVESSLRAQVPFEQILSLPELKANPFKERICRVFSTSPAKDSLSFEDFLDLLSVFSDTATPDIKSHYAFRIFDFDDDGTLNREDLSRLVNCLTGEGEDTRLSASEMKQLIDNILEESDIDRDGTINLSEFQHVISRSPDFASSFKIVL

The nature of assay [12]: Primary qHTS for small molecule stabilizers of the endoplasmic reticulum resident proteome: Secreted ER Calcium Modulated Protein (SERCaMP) assay (AID 1508630). Also: % is scaled to controls: 0 for no effect and ±100 for the full control effect. Put shortly: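 The SH-SY5Y reporter protocol was run at 3 concentrations up to 38.3 uM (primary) or 11 concentrations (follow-up): 16 h compound, 100 nM thapsigargin for 4 h, then extracellular luciferase luminescence.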

Assay [13] relates to HIV-1 nucleocapsid protein NCp7 (binding to TG oligonucleotide). In words: HIV Nucleocapsid (AID 346; call rule not given here;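 also: potency is read from the fitted curve at half-maximal effect; potency is for inhibitors that block NC binding and lower polarization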). The following applies: HIV-1 NC / fluorescein-TGTGTGTG probe, fluorescence polarization. Put shortly:
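Inhibition of nucleocapsid binding to single-stranded 5'-TGTGTGTG probe (10 nM) was measured by fluorescence polarization after 1 hr at room temperature with 100 nM protein under high-salt, zinc-containing, reducing conditions.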

Assay [14] can be described thus: NFAT Signaling Pathway (AID 444; active = well fitted curve in either direction with a large enough effect, not every such curve was filed as active). The following applies: Jurkat NFAT-bla M1, carbachol, beta-lactamase ratio, 5 h; at 7.69 µM (top of the series). Summed up:
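Jurkat cells with NFAT-driven β-lactamase reporter and co-expressed M1 receptor, stimulated with carbachol (final 1 uM, ~EC50), compound titration, 5 h at 37 °C. CCF4 loaded 1 h at RT; 460/530 nm ratio gave %activity and AC50.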

Assay [15] can be described thus: Counterscreen qHTS for small molecule stabilizers of the endoplasmic reticulum resident proteome: GLuc-NoTag assay (AID 1508627).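 Also: 0% = thapsigargin alone and -100% = DMSO vehicle control.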 Put shortly: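 Counterscreen line: SH-SY5Y-GLuc-NoTag. Seed, 5 h; compound, 19 h; thapsigargin 100 nM, 4 h; 37C/5% CO2. Readout: secreted GLuc luminescence, coelenterazine 0.07x final, no lysis.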
The target in assay [16] is Cytochrome P450 3A4 (Homo sapiens) (UniProt P08684). In words: qHTS Assay for Inhibitors and Substrates of Cytochrome P450 3A4 (AID 884). Also: % is scaled to controls: 0 for no effect and ±100 for the full control effect; nearly all actives have a fitted effect of over 50% in size. Summed up: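 Luminescent readout of luciferin produced by CYP3A4 (20 nM) dealkylation of Luciferin-PPXE, 25 uM (its KM). NADPH-driven reaction ran 60 min at RT after 10 min compound preincubation; data scaled to 57 uM ketoconazole as 100% inhibition.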
Sequence of Cytochrome P450 3A4 (Homo sapiens) (P08684 whole entry, looked up): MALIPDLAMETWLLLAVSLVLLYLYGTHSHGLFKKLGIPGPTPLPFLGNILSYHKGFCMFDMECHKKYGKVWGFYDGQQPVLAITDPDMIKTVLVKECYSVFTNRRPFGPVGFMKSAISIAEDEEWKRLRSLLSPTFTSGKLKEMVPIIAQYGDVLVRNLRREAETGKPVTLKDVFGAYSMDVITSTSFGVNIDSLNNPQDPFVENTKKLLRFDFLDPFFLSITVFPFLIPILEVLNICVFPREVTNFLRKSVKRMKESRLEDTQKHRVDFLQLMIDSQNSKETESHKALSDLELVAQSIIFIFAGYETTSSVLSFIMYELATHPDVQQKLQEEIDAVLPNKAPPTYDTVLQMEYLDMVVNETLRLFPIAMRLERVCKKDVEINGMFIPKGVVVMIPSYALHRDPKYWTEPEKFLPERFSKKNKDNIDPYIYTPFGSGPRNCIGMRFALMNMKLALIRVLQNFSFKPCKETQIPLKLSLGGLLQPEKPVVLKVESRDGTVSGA

The nature of assay [17]: qHTS Assay for Identification of Small Molecule Agonists for Hypoxia Response Element Signaling Pathway (AID 914; active = well fitted activation curve with a large enough effect in the signal ratio, with a control signal flat, not every such curve was filed as active; the % refers to the signal ratio; also: % of control where 0% means no effect). The following applies: ME-180 (cervical carcinoma) HRE-bla reporter, beta-lactamase ratio, CoCl2, 17 h; activation: stronger effect = higher value. Put shortly:
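Reporter activity (beta-lactamase, CCF4 460nm/530nm ratio) in HRE-bla ME-180 cells is recorded after 17 h compound exposure with EC50 CoCl2 at 37 degrees Celsius. AC50 values come from titration data.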

Setting [18] is: measured here: cell count channel max response.
The mark [19] stands for this setting: measured here: lipid channel max response.

Sequence of 3',5'-cyclic-AMP phosphodiesterase 4B (Homo sapiens) (Q07343 whole entry, looked up): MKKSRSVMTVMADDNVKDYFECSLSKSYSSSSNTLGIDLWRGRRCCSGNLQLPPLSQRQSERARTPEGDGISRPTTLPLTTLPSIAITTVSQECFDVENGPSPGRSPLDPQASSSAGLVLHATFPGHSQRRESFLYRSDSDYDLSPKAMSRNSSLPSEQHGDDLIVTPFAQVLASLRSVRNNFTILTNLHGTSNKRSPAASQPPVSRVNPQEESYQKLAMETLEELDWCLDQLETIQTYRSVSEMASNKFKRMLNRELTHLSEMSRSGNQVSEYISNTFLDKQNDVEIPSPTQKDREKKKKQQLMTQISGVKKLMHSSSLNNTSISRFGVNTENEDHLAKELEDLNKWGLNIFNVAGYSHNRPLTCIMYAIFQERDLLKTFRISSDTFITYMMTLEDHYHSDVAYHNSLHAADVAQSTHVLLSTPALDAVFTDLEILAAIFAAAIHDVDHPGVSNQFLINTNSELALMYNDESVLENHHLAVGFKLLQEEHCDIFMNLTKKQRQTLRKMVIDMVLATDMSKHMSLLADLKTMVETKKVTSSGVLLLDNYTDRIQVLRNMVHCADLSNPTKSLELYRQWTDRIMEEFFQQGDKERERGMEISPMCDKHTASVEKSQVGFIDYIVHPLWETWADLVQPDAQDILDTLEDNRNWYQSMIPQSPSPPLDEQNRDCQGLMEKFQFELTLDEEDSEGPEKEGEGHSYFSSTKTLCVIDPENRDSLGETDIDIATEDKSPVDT
Sequence of Cytochrome P450 1A2 (Homo sapiens) (P05177 whole entry, looked up): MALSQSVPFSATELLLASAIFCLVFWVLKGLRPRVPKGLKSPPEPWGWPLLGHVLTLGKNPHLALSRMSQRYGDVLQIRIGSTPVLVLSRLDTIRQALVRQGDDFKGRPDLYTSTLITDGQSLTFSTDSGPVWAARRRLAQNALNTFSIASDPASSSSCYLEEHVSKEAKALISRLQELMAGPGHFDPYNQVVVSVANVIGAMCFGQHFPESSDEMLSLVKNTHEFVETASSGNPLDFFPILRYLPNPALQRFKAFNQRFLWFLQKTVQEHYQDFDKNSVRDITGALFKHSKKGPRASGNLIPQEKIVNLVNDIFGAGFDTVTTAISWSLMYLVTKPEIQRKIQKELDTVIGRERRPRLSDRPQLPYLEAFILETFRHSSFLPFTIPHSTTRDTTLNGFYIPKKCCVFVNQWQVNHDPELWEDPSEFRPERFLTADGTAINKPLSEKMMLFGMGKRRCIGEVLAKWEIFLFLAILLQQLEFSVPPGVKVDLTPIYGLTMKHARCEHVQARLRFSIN

Turning to `c1cc(N2CCCC3(CCNCC3)C2)ccn1`, the Potency was > 11.4 µM (inactive) in assay [1], > 46 µM (inactive) in [5] and 14.1 µM (active) in assay [10]. Also, the outcome in assay [2], in [4] and in assay [6] was inactive. Moreover, the Potency entry in assay [3], in [7] and in assay [8] was “inactive” throughout. Further, the activity change, negative = inhibition in assay [9] was 4.41% (inactive). The figures for the max response in [9] (setting [18]) and in assay [9] (setting [19]) were 13.5% and 21.3%, respectively.
Regarding `COc1cccc(CNc2ccc(S(=O)(=O)Nc3ccc4ccccc4c3)cc2)c1O`, the outcome in [11] was inactive.
On to `CN1CCN(c2cnc3c(O)ccc(C(=O)O)c3c2)CC1`, for which the result in assay [11] was inactive.
Take `CC1(C)C2C[C@@H](O)[C@]3(C)C(CC[C@@]4(C)[C@H](c5ccoc5)C[C@H]5O[C@]543)[C@@]2(C)[C@@H](O)C[C@H]1O` (stereo not given in full): in [12], the outcome was inactive.
For `N#Cc1c(-c2ccc([N+](=O)[O-])o2)no[n+]1[O-]`, the result in [11] was inactive.
In the case of `CCOc1ccc(CCNC(=O)c2ccccc2)cc1OCC`, the outcome in [11] was inactive.
Regarding `CCOc1ccc(CCNC(=O)c2cc3ccccc3n2Cc2cccc(C)c2)cc1OCC`, the outcome in assay [11] was inactive.
For `CC(=O)O[C@@H]1C[C@@]2(C)C(c3ccoc3)C[C@H]3O[C@]32[C@]2(C)C(=O)C(O)=C3C(C)(C)C(=O)C=C[C@]3(C)C12` (stereo not given in full), the result in assay [12] was inactive.
As to `C[C@]12CC[C@@H](O)C[C@H]1CC[C@@H]1[C@H]2CC[C@]2(C)C(=O)CC[C@@H]12`, in assay [12], the result was inactive.
On to `c1cc(CN2CCCC3(CCNCC3)C2)ccn1`, for which the Potency is > 20 µM (inactive) in [13], > 11.4 µM (inactive) in assay [1] and > 46 µM (inactive) in assay [5]. The molecule was called inactive in assay [2], in [4], in assay [6] and in assay [15]. Moreover, the Potency result in assay [3], in assay [7] and in [8] was “inactive” throughout. Further, the activity change, negative = inhibition in assay [14] is -14.6% (inactive); in assay [9], 4.72% (inactive). In addition, the max response in assay [9] (setting [18]) was 11%; in assay [9] (setting [19]), 17.7%.
As to `CC(n1cc(C[C@H](N)C(=O)O)c2ccccc21)n1cc(C[C@H](N)C(=O)O)c2ccccc21`, in assay [12], the result was inactive.
With `CC(=O)OC[C@]12C[C@H](OC(=O)CC(C)C)C(C)=C[C@H]1O[C@H]1[C@H](O)[C@@H](OC(C)=O)[C@@]2(C)[C@]12CO2`, the result in assay [12] was inactive.
On to `c1cnc(N2CCC3(CCNCC3)CC2)nc1`, for which the values for the Potency in assay [13], in assay [1] and in assay [5] were > 20 µM (inactive), > 11.4 µM (inactive) and > 46 µM (inactive), respectively. The molecule was called inactive in assay [2], in assay [4] and in assay [15]. Moreover, the Potency entry in assay [3], in assay [7], in assay [8] and in assay [10] was “inactive” in each case. The activity change, negative = inhibition in assay [9] was 5.39% (inactive). Besides, the max response in assay [9] (setting [18]) is 13.8%; in assay [9] (setting [19]), 23.4%.
`CCOC(=O)c1ncc2[nH]c3ccc(OCc4ccccc4)cc3c2c1COC`: the outcome in assay [12] was inactive.
Consider `C=CCN1CCc2cccc3c2C1Cc1ccc(O)c(O)c1-3` (stereo not given), for which the Potency in assay [10] was 39.8 µM (active).
As to `CCCC[N+]12C3CC(C(CC)[C@H]1O)[C@@H]1C(O)C4(C[C@@H]12)c1ccccc1N(C)C34` (stereo not given in full), the result in [12] was inactive.
`COCC#CCN1CCCCC1c1cccnc1` (stereo not given): the result in assay [12] was inactive.
On to `N#Cc1cccc(NC(=O)N2CC3(CCN(C(=O)Oc4ccccc4)CC3)C2)c1`, for which the Potency in assay [13] is > 20 µM (inactive); in assay [1], > 11.4 µM (inactive); in assay [3], 15.8 µM (active); in assay [5], > 46 µM (inactive). The outcome in assay [2], in assay [4], in assay [6] and in assay [12] was inactive. In addition, the values for the activity change, negative = inhibition in assay [14] and in [9] were 17.6% (inactive) and 1.56% (inactive), respectively. In addition, the Potency entry in assay [7] and in [16] was “inactive” throughout. Further, the activation in assay [17] was -17.9% (inactive). In addition, the results for the max response in assay [9] (setting [18]) and in [9] (setting [19]) were -4.33% and 2.3%, respectively.
As for `N#Cc1ccc(CN2CC3(CCNCC3)C2)cc1`, the Potency was > 20 µM (inactive) in assay [13], > 11.4 µM (inactive) in assay [1] and > 46 µM (inactive) in assay [5]. For the same molecule, the outcome in assay [2], in [4], in [6] and in assay [12] was inactive. The activity change, negative = inhibition in assay [14] is -23.5% (inactive); in assay [9], -3.34% (inactive). Moreover, the Potency result in [7] was “inactive”. The max response is -8.82% in assay [9] (setting [18]) and -10.3% in assay [9] (setting [19]).
